# Laboratory results taken from PMC7862700, “An all-to-all approach to the identification of sequence-specific readers for epigenetic DNA modifications on cytosine”.
# How the values were obtained:
# Assay in all cases: DAPPL (digital affinity profiling via proximity ligation, sequencing); 10 mM Tris-HCl pH 7.5, 50 mM NaCl, 1 mM DTT, 4% glycerol, room temperature, 30 min; GST-TFs on glutathione beads, 16-mer random dsDNA library, 0.1% formaldehyde crosslink after washing; high values mean tight binding
# Settings in all cases: protein: recombinant; tags: N-terminal GST; dsDNA, one strand shown
# [1] = biological target: T1, ERF (Homo sapiens, UniProt P50548 1-548)
# T1 sequence: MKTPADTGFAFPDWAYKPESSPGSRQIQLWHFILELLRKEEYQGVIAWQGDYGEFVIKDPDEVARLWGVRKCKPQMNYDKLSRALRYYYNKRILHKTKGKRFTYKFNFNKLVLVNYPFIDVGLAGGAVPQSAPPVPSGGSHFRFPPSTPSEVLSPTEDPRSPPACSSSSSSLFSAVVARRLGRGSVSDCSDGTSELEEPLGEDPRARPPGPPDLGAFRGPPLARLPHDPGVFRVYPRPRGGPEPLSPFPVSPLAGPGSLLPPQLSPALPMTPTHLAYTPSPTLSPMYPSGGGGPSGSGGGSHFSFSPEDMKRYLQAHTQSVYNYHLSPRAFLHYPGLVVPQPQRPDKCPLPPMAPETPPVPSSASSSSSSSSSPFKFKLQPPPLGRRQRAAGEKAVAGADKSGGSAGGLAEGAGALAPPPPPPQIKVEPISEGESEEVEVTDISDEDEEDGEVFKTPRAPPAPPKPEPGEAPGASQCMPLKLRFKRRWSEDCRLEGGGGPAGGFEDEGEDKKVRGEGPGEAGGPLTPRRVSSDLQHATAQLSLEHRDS
# Outline: (§1)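 Yeast served to express human transcription factors as GST fusions, which were then captured on glutathione beads and labelled with DNA barcodes. Pooled with a tag-only sample, they were incubated with 200 nmole of a 16-mer random double-stranded DNA library for 30 min at room temperature in Tris/NaCl/DTT/glycerol buffer, washed, crosslinked with 0.1% formaldehyde, ligated by proximity, amplified by PCR and sequenced. Dividing each hexamer's read frequency for a factor by its frequency for the tag-only sample gives the binding signal.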
# [2] = biological target: T2, ETV3L (Homo sapiens, UniProt Q6ZN32 1-361)
# T2 sequence: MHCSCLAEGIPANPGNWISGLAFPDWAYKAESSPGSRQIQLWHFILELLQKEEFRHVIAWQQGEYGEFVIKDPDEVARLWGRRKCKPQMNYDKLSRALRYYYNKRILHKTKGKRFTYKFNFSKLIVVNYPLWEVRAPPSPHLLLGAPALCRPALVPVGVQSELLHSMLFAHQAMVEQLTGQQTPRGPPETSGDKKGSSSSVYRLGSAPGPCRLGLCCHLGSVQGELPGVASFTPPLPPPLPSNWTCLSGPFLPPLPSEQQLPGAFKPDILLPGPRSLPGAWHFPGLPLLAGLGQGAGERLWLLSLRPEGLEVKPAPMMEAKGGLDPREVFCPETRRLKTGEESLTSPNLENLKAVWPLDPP
# Outline: as §1
# [3] = biological target: T3, ETS2 (Homo sapiens, UniProt P15036 1-469)
# T3 sequence: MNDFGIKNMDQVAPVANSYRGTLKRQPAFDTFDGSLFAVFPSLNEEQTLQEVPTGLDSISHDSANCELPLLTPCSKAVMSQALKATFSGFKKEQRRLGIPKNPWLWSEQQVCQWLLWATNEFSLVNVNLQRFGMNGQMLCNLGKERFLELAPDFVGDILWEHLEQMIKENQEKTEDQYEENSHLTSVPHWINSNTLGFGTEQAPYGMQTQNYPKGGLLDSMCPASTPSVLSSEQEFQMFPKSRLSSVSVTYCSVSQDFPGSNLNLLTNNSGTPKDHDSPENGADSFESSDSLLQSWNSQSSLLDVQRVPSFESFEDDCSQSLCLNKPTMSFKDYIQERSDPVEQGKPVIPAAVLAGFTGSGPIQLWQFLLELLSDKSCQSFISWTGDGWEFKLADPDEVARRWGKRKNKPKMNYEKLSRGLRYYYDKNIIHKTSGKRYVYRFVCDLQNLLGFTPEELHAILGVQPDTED
# Outline: as §1
# [4] = biological target: T4, SPDEF (Homo sapiens, UniProt O95238 1-335)
# T4 sequence: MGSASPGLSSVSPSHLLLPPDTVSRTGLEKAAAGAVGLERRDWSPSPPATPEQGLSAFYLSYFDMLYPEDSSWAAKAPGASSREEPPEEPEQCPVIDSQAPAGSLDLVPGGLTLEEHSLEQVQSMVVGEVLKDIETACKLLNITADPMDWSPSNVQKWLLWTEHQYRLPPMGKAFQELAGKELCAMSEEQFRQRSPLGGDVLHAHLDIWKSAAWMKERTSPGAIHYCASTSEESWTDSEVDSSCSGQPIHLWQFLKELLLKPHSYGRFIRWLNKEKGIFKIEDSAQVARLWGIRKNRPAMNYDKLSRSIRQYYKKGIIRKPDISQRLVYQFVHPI
# Outline: as §1
# [5] = biological target: T5, ETV7 (Homo sapiens, UniProt Q9Y603 1-341)
# T5 sequence: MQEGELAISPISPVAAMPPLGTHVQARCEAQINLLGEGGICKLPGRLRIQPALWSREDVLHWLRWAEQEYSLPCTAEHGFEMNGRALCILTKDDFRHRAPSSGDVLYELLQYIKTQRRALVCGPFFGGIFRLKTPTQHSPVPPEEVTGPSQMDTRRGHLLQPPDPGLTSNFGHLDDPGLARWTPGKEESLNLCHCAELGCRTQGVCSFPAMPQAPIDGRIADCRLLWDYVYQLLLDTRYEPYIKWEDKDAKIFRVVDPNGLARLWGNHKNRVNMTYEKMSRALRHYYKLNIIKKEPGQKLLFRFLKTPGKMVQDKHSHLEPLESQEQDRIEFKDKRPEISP
# Outline: as §1
# [6] = biological target: T6, ELF5 (Homo sapiens, UniProt Q9UKW6-2 1-255)
# T6 sequence: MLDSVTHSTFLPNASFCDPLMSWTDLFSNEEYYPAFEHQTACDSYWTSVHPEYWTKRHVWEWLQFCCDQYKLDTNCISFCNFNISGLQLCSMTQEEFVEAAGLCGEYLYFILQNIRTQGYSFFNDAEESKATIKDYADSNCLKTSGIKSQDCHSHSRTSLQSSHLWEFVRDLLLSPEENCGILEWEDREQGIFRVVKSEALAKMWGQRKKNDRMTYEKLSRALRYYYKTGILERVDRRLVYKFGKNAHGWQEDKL
# Outline: as §1
# [7] = biological target: T7, ETV3 (Homo sapiens, UniProt P41162-2 1-143)
# T7 sequence: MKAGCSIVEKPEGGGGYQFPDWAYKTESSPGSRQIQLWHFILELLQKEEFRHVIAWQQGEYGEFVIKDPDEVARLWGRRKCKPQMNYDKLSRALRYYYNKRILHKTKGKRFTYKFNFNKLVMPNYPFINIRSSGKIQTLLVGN
# Outline: as §1
# [8] = biological target: ETV6 (Homo sapiens, UniProt P41212 1-452)
# Outline: as §1
# ETV6, sequence (P41212 whole entry): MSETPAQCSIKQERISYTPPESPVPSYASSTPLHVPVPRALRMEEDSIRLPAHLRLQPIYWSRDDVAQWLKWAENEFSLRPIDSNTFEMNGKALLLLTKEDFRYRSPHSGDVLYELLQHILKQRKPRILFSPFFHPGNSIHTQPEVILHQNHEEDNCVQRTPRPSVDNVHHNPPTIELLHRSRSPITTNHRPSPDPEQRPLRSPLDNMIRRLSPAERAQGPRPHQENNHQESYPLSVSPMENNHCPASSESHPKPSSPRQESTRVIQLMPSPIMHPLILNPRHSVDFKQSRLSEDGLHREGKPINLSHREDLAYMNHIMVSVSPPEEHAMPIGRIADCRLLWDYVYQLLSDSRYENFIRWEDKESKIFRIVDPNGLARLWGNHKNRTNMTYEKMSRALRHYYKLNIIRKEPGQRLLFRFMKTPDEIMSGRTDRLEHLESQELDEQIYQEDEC
Sequence,binding signal [1],binding signal [2],binding signal [3],binding signal [4],binding signal [5],binding signal [6],binding signal [7],binding signal [8]
CGACCC,"1.36 fold enrichment (6-mer frequency, TF over GST control)","1.28 fold enrichment (6-mer frequency, TF over GST control)","1.29 fold enrichment (6-mer frequency, TF over GST control)","1.44 fold enrichment (6-mer frequency, TF over GST control)","1.28 fold enrichment (6-mer frequency, TF over GST control)","1.26 fold enrichment (6-mer frequency, TF over GST control)","1.4 fold enrichment (6-mer frequency, TF over GST control)","1.29 fold enrichment (6-mer frequency, TF over GST control)"
ACATTG,"1.26 fold enrichment (6-mer frequency, TF over GST control)","1.18 fold enrichment (6-mer frequency, TF over GST control)","1.17 fold enrichment (6-mer frequency, TF over GST control)","1.12 fold enrichment (6-mer frequency, TF over GST control)","1.2 fold enrichment (6-mer frequency, TF over GST control)","1.07 fold enrichment (6-mer frequency, TF over GST control)","1.1 fold enrichment (6-mer frequency, TF over GST control)","1.21 fold enrichment (6-mer frequency, TF over GST control)"
GTTTCA,"1.35 fold enrichment (6-mer frequency, TF over GST control)","1.35 fold enrichment (6-mer frequency, TF over GST control)","1.34 fold enrichment (6-mer frequency, TF over GST control)","1.22 fold enrichment (6-mer frequency, TF over GST control)","1.21 fold enrichment (6-mer frequency, TF over GST control)","1.35 fold enrichment (6-mer frequency, TF over GST control)","1.3 fold enrichment (6-mer frequency, TF over GST control)","1.21 fold enrichment (6-mer frequency, TF over GST control)"
TGTATC,"1.39 fold enrichment (6-mer frequency, TF over GST control)","1.28 fold enrichment (6-mer frequency, TF over GST control)","1.42 fold enrichment (6-mer frequency, TF over GST control)","1.89 fold enrichment (6-mer frequency, TF over GST control)","1.31 fold enrichment (6-mer frequency, TF over GST control)","1.51 fold enrichment (6-mer frequency, TF over GST control)","1.54 fold enrichment (6-mer frequency, TF over GST control)","1.36 fold enrichment (6-mer frequency, TF over GST control)"
ACACTA,"1.15 fold enrichment (6-mer frequency, TF over GST control)","1.18 fold enrichment (6-mer frequency, TF over GST control)","1.1 fold enrichment (6-mer frequency, TF over GST control)","1.09 fold enrichment (6-mer frequency, TF over GST control)","1.15 fold enrichment (6-mer frequency, TF over GST control)","1.09 fold enrichment (6-mer frequency, TF over GST control)","1.12 fold enrichment (6-mer frequency, TF over GST control)","1.21 fold enrichment (6-mer frequency, TF over GST control)"
CCCTCA,"1.18 fold enrichment (6-mer frequency, TF over GST control)","1.18 fold enrichment (6-mer frequency, TF over GST control)","1.14 fold enrichment (6-mer frequency, TF over GST control)","1.2 fold enrichment (6-mer frequency, TF over GST control)","1.07 fold enrichment (6-mer frequency, TF over GST control)","1.14 fold enrichment (6-mer frequency, TF over GST control)","1.12 fold enrichment (6-mer frequency, TF over GST control)","1.09 fold enrichment (6-mer frequency, TF over GST control)"
GTACCT,"1.19 fold enrichment (6-mer frequency, TF over GST control)","1.19 fold enrichment (6-mer frequency, TF over GST control)","1.21 fold enrichment (6-mer frequency, TF over GST control)","1.27 fold enrichment (6-mer frequency, TF over GST control)","1.2 fold enrichment (6-mer frequency, TF over GST control)","1.31 fold enrichment (6-mer frequency, TF over GST control)","1.14 fold enrichment (6-mer frequency, TF over GST control)","1.19 fold enrichment (6-mer frequency, TF over GST control)"
GAATTC,"1.38 fold enrichment (6-mer frequency, TF over GST control)","1.41 fold enrichment (6-mer frequency, TF over GST control)","1.33 fold enrichment (6-mer frequency, TF over GST control)","1.33 fold enrichment (6-mer frequency, TF over GST control)","1.32 fold enrichment (6-mer frequency, TF over GST control)","1.32 fold enrichment (6-mer frequency, TF over GST control)","1.35 fold enrichment (6-mer frequency, TF over GST control)","1.2 fold enrichment (6-mer frequency, TF over GST control)"
ATGATC,"1.33 fold enrichment (6-mer frequency, TF over GST control)","1.22 fold enrichment (6-mer frequency, TF over GST control)","1.16 fold enrichment (6-mer frequency, TF over GST control)","1.27 fold enrichment (6-mer frequency, TF over GST control)","1.22 fold enrichment (6-mer frequency, TF over GST control)","1.22 fold enrichment (6-mer frequency, TF over GST control)","1.2 fold enrichment (6-mer frequency, TF over GST control)","1.19 fold enrichment (6-mer frequency, TF over GST control)"
